MARV entry inh: inhibitors of Marburg virus binding or cell entry; Marburg virus pseudotyped entry inhibition, cell reporter; Potency, µM (titrated, usually from 37.8 µM), hits mostly inhibitors; hit rate 1.8% among 300,000; calls by dose curve; tested in HEK293 cells
LASV entry inh: blocks Lassa virus binding to or entry into cells | Lassa virus pseudotype entry inhibition, cell reporter | Potency, µM (series often up to 37.9 µM), usual class: inhibitors | hit rate 1.2% among 300,000; calls by dose curve; tested in HEK293 cells; note: nearly all actives have a fitted effect of over 50% in size
HCV inh: blocks hepatitis C virus | AID 651820 | Huh7.5.1 HCVcc-Cre infection, luciferase reporter, 44 h | Potency, µM (series often up to 41.8 µM), most hits filed as inhibitors | hit rate 3.4% among 340,000; active = well fitted inhibition curve with a large enough effect; inconclusive = small, poorly fitted or top-dose-only effect, or another doubt; inactive = no such curve, though single readings can be large or run the other way
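Cells seeded at 1,000/well and cultured 4 h, then compounds added followed by HCVcc-Cre virus (~0.5 moi). After 44 h further culture, luciferase substrate was added, plates held 15 min at room temperature, and luminescence read for 15 sec.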
FMDV antiviral: antivirals against foot and mouth disease virus; FMDV antiviral cell-based qHTS; Potency, µM (top dose mostly 57.9 µM), most hits filed as inhibitors; hit rate 1.2% among 410,000; calls by dose curve; tested in HEK293T cells; note: read-out not given here; nearly all actives have a fitted effect of over 45% in size
HCMV antiviral: human cytomegalovirus inhibition; activity change, negative = inhibition, % at 57.5 µM; hit rate 4.5% among 410,000; HFF cells, HCMV-luciferase reporter, 72 h; hits give low values; AID 1259415; in the data active = activity change below about -60%; inconclusive = no clear call, values can overlap the other calls; inactive = above about -39%
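Screen run at 2 compound doses on HFFs infected with reporter HCMV, MOI 1 PFU/cell. Luciferase activity from cell lysates at 72 h post infection gave inhibition relative to buffer-only and Salinomycin wells.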
Large screens that a line does not name were inactive. The list is not random: actives were taken first. Their share in the collection is about 7.9%.

CC(C)N(c1ccccc1)c1ccc(NC(=O)CCl)cc1	HCV inh inconclusive, FMDV antiviral 40µM, HCMV antiviral -61 (no result: MARV entry inh, LASV entry inh)
Cc1ccc(C(=O)N/N=C/c2cc(C)n(-c3ccc(Br)cc3)c2C)cc1[N+](=O)[O-]	MARV entry inh inconclusive, HCV inh 20µM
CCCc1cc(C(N)=O)c(NC(=O)c2ccoc2C)s1	HCV inh 7.08µM
COc1ccc(NC(=O)c2ccc(-n3cnnn3)cc2)c([N+](=O)[O-])c1	MARV entry inh inconclusive, HCMV antiviral inconclusive
CCOC(=O)C1CCCNC1=O (stereo not given)	none
CCN(CC)CCCNC(=O)c1oc2ccc(S(=O)(=O)N3CC(C)CC(C)C3)cc2c1C (stereo not given)	MARV entry inh 10µM, LASV entry inh inconclusive, HCV inh 22.4µM, HCMV antiviral -98.2
N=c1c2c(-c3ccccc3)c(-c3ccccc3)n(Cc3ccco3)c2ncn1CCCN1CCOCC1	MARV entry inh 7.1µM, HCV inh 7.1µM, HCMV antiviral -98
CCn1c(CNC(=O)c2ccc(OC)cc2)nnc1SCC(=O)Nc1cccc(C)c1	none (no result: HCV inh)
COc1ccc(NC(=O)c2oc3ccccc3c2NC(=O)C2CC2)cc1	none
c1ccc(-c2nnc(NC3=NCCC3)o2)cc1	MARV entry inh inconclusive, LASV entry inh 7.08µM
N/C(=N\OC(=O)c1cccc(Cn2cc(C(F)(F)F)ccc2=O)c1)c1ccccc1	HCV inh inconclusive, HCMV antiviral inconclusive (no result: MARV entry inh, LASV entry inh)
COc1ccc(C(=O)Nc2cc(S(=O)(=O)c3ccc(Cl)cc3)c(O)c(C)c2C)cc1	none (no result: HCV inh)
C=Cc1ccc(Cn2c(C(=O)O)c(CNCc3ccccc3)c3ccc(C)cc32)cc1	LASV entry inh inconclusive, FMDV antiviral inconclusive, HCMV antiviral -102.4 (no result: MARV entry inh, HCV inh)
COc1ccc(CCn2c(=O)[nH]c3cc(C(=O)N4CCN(c5ccccc5)CC4)ccc3c2=O)cc1OC	MARV entry inh inconclusive, HCV inh inconclusive, FMDV antiviral 16µM
CCN(CC)CCNc1ccc(CO)c2oc3ccccc3c(=O)c12	HCMV antiviral -89.5 (no result: MARV entry inh, LASV entry inh, HCV inh)
Cc1ccc(CN2CCCC(C(=O)N3CCCC3)C2)cc1 (stereo not given)	MARV entry inh inconclusive, LASV entry inh inconclusive
COc1cc(=O)n2c(c1C(=O)N(C)Cc1nonc1C)CCN(Cc1ccccc1F)CC2	none (no result: MARV entry inh, LASV entry inh, HCV inh, HCMV antiviral)
O=C(O)c1ccc(-c2nc(-c3ccccc3)c(-c3cccs3)[nH]2)cc1	none
Cc1ccc(NS(=O)(=O)c2cc(-c3n[nH]c(=O)c4ccccc34)ccc2C)cc1	MARV entry inh 5.01µM, LASV entry inh inconclusive, HCV inh inconclusive, HCMV antiviral inconclusive
CN(CCOc1ccc(Cl)cc1)C(=O)CN1C(=O)NC2(CCCC2)C1=O	HCV inh inconclusive, HCMV antiviral inconclusive
O=C(C1CCN(Cc2ccc(F)cc2)CC1)N1CCN(C/C=C/c2ccccc2)CC1	MARV entry inh inconclusive, LASV entry inh inconclusive, HCV inh inconclusive, HCMV antiviral inconclusive
O=C(N/N=C/c1ccc([N+](=O)[O-])o1)c1ccc(O)cc1	MARV entry inh inconclusive, LASV entry inh inconclusive, HCV inh 25.1µM, HCMV antiviral -92.8
Cc1cc(C)nc(SCC(=O)OCC(=O)Nc2ccccc2)n1	none
COC(=O)CC1C(=O)NCCN1C(=O)CN1Cc2ccccc2OC(c2ccccc2)C1 (stereo not given)	none (no result: MARV entry inh, LASV entry inh, HCV inh, HCMV antiviral)
COc1ccccc1-c1csc(C(C)(O)c2cccc(F)c2)n1 (stereo not given)	none (no result: MARV entry inh, LASV entry inh, HCV inh)
C=CCN=C1NN=C(c2cc(C)n(CCOC)c2C)CS1	MARV entry inh inconclusive, LASV entry inh inconclusive, FMDV antiviral 4.5µM, HCMV antiviral -96
O=C1C2CCCN2C(c2ccccc2)N1c1ccc(F)cc1 (stereo not given)	none (no result: LASV entry inh)
CCCCc1ccc(S(=O)(=O)NCCc2ccncc2)cc1	LASV entry inh inconclusive, HCV inh 11µM, HCMV antiviral -63
CNC(=O)C1CCN(S(=O)(=O)c2c(C)noc2/C=C/c2cccc(OC)c2)CC1	none (no result: MARV entry inh, LASV entry inh)
CC(=O)CCc1c(C)nc2ccc(C)cc2c1Cl	HCMV antiviral -80
C[C@H](NS(=O)(=O)c1c(Cl)cccc1Cl)C(=O)NNC(=O)COc1ccccc1F	none (no result: MARV entry inh, LASV entry inh)
O=C(c1cc(Sc2cccc(Cl)c2)nc2ccccc12)N1CCN(c2ccccn2)CC1	MARV entry inh inconclusive, LASV entry inh inconclusive, HCV inh 10µM, HCMV antiviral inconclusive
C=CCn1cc(/C=C/c2cc[n+](C)cc2)c2ccccc21	HCV inh inconclusive, FMDV antiviral inconclusive, HCMV antiviral -96 (no result: MARV entry inh, LASV entry inh)
CCSc1oc(-c2ccc(F)cc2)nc1S(=O)(=O)c1ccc(C)cc1	HCMV antiviral -65.3 (no result: HCV inh)
COc1cccc(-c2cncnc2NCCc2c[nH]c3ccc(OC)cc23)c1	none (no result: MARV entry inh, LASV entry inh, HCV inh, HCMV antiviral)
O=C(Nc1nc2ccccc2[nH]1)c1ccc([N+](=O)[O-])cc1	none
COc1ccccc1OC(=O)c1ccc(SC)cc1OC	MARV entry inh inconclusive, LASV entry inh 10µM, HCV inh inconclusive
COc1ccc(NS(=O)(=O)c2ccc(C)c(NC(=O)NC3CCCCC3)c2)cc1	MARV entry inh inconclusive, LASV entry inh 10µM, HCV inh inconclusive
Cc1ccc(C(=O)Nc2nc3ccccc3c(=O)s2)cc1	HCV inh 8.91µM (no result: FMDV antiviral)
CC1=C(c2ccc(C)c(C)c2)S(=O)(=O)N(Cc2ccc(C(=O)NCc3cccc(C)c3)cc2)C1=O	MARV entry inh inconclusive (no result: LASV entry inh, HCV inh)
CN(C)CCC(Oc1ccccc1OCc1ccccc1)c1ccccc1 (stereo not given)	MARV entry inh inconclusive, LASV entry inh inconclusive
O=C(Nc1nc2ccccc2[nH]1)c1cccs1	none
Cc1ccc(NS(=O)(=O)c2cccc(C(=O)NCC3CCCO3)c2)cc1 (stereo not given)	MARV entry inh inconclusive, LASV entry inh 10µM, HCV inh inconclusive
COc1ccccc1N1CCN(S(=O)(=O)c2ccc(-c3ccc(=O)[nH]n3)o2)CC1	none (no result: MARV entry inh, LASV entry inh)
COC(=O)/C(=C1/Oc2cc(C)oc(=O)c2S1)C(F)(F)F	MARV entry inh inconclusive, LASV entry inh inconclusive, HCV inh 10µM, FMDV antiviral 28.2µM, HCMV antiviral inconclusive
COC(=O)[C@H]1[C@H](CO)[C@H]2Cn3c(cccc3=O)[C@@H]1N2Cc1ccncc1	none (no result: MARV entry inh, LASV entry inh, HCV inh, FMDV antiviral)
COC(=O)c1ccc(/C=C(\C#N)C(=O)NC(C)c2ccccc2)cc1 (stereo not given)	HCV inh 11µM, FMDV antiviral inconclusive, HCMV antiviral -95 (no result: LASV entry inh)

Screening data (PubChem BioAssay)
